Screening results as filed in PubChem.
Cruzain noTriton: qHTS Assay for Promiscuous and Specific Inhibitors of Cruzain (without detergent); Cruzipain (Trypanosoma cruzi), P25779; purified cruzain, Z-FR-AMC fluorescence, no detergent; Potency, µM, inactives show max response, negative = inhibition, hits mostly inhibitors; actives 2.3% (n = 200,000); AID 1476, 2009;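 also: plate controls were enzyme without inhibitor for no effect and buffer without enzyme for full effect; nearly all actives have a fitted effect of over 40% in size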
Target sequence (P25779 123-467 limits assumed): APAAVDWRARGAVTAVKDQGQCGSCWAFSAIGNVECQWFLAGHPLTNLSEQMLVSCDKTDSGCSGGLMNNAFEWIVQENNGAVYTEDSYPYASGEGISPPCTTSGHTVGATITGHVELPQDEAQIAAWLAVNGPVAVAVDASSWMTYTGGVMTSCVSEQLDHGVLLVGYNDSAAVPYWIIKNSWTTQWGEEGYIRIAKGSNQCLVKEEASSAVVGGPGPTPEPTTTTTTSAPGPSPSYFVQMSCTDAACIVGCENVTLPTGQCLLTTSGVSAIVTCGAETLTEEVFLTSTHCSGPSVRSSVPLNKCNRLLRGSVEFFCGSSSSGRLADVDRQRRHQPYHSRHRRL
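Purified cruzain at 1.5 nM, pre-incubated 15 min with compound at room temperature in 100 mM sodium acetate pH 5.5, 5 mM DTT, 0.00005% Triton X-100. Reaction started with 2 uM Z-FR-AMC; AMC fluorescence increase over 60 s gives rate.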
Cruzain Triton: qHTS Assay for Promiscuous and Specific Inhibitors of Cruzain (with detergent). AID 1478, 2009. Potency, µM, for the others: max response, negative = inhibition, most hits filed as inhibitors. Cruzipain (Trypanosoma cruzi), P25779. purified cruzain, Z-FR-AMC fluorescence, 0.01% Triton. actives 0.43% (n = 200,000);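 also: plate controls were neutral wells for no effect and buffer without enzyme for full effect; nearly all actives have a fitted effect of over 40% in size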
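In this qHTS format, compounds are incubated with 1.5 nM cruzain for 15 min at room temperature before 2 uM Z-FR-AMC is added. Release of AMC is followed at 360/450 nm, and progress is taken as the 60 s fluorescence difference.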
Starred values were filed as active, the others as inactive; ? = inconclusive. Rows were chosen to be rich in hits. Some 2.6% of all compounds tested hit in one or more screens of this group. Calls follow the shape of the dose curve; as a rule, active = well fitted curve in the direction sought with a large enough effect; inconclusive = small, poorly fitted or top-dose-only effect, or another doubt; inactive = no such curve, though single readings can be large; an effect the other way counts as inactive or inconclusive. Potency is read from the fitted curve at half-maximal effect.

SMILES	Cruzain noTriton	Cruzain Triton
O=C1OCCN1C(=O)[C@H]1[C@H](c2ccc([N+](=O)[O-])cc2)C(c2cccc(Cl)c2)=NN1c1ccc(Br)cc1	3.5µM*	1%
CC(C)N(C(=O)COC(=O)CNC(=O)c1ccc(Br)cc1)c1ccccc1	16µM*	16µM*
Cc1cc(C)c(Cn2c(=O)n(CCCCC(=O)NCc3ccccc3Cl)c(=O)c3ccccc32)c(C)c1	-6%	-2%
c1cc(CNc2ccc3c(c2)OCO3)ccn1	-12%	-6%
CN1/C(=C\C(=O)COC(=O)CNC(=O)c2ccccc2F)C(C)(C)c2ccccc21	20µM*	22µM*
COC(=O)Cn1c(=O)c2c(nc3n2CCN3c2ccc(F)cc2)n(C)c1=O	12%	-3%
O=C(NCCCc1ccccc1)c1nn(-c2ccccc2F)nc1CO	5%	-1%
C=CCn1c(COc2ccc(F)cc2)nnc1SCC(=O)N1CC(=O)Nc2ccccc21	-4%	-1%
COc1cc(NC(=O)C2=C(C)Nc3nnnn3C2c2ccc(SC)cc2)c(OC)cc1Cl (configuration not stated)	?	-12%
Cc1ccc(NC(=O)c2nnn(Cc3ccccc3)c2N)cc1C	-7%	0%
CCc1ccc(NC(=O)c2ccc3oc(=O)n(Cc4ccccc4)c3c2)cc1	30%	1%
Cc1cnc(CNc2ccnc(-c3cccnc3)n2)cn1	7%	-4%
O=c1n(Cc2ccc(Cl)cc2)c2sc3c(c2c2ncnn12)CCCC3	25µM*	-13%
COc1ccc(C)cc1NC(=O)N1CCN(c2cc(-c3noc(C)n3)ccc2C)CC1	?	-3%
CC(=O)c1ccc(Nc2cc(C)nc3nc(Cc4ccc(Cl)cc4)nn23)cc1	29%	-2%
COc1ccc(OC)c(Nc2sc(C(=O)c3ccccc3)c(N)c2S(=O)(=O)c2ccccc2)c1	7.9µM*	-2%
C(=N\Nc1nc2ccccc2[nH]1)/c1cccs1	?	-27%
COc1cc(/C=C(\C#N)C(N)=O)cc(CSc2nc3ccccc3s2)c1O	-1%	-8%
Brc1cccc(-c2nnc(-c3ccccc3)o2)c1	-14%	0%
CCOc1ccc(-c2nn(-c3ccccc3)cc2/C=C2\SC(=S)N(Cc3ccco3)C2=O)cc1	10µM*	-6%
COC(=O)c1ccccc1NC(=S)N(Cc1ccc2c(c1)OCO2)Cc1cc2cc(OC)ccc2[nH]c1=O	10µM*	-10%
CCc1ccc2oc(C(=O)Nc3nc(-c4ccccc4)ns3)c(C)c2c1	4%	1%
O=C1CS(=O)(=O)C2(C(=O)N(Cc3cccc(F)c3)c3ccccc32)N1c1ccccc1 (configuration not stated)	10µM*	-6%
Cc1ccc(/C=C2/SC(=S)N(CCC(=O)N3CCN(c4ccccc4)CC3)C2=O)cc1	-8%	1%
O=C(Nc1ccccc1F)c1ccc2c(Cl)c3c(nc2c1)CCC3	1%	-9%
SMILES	Cruzain noTriton	Cruzain Triton
Cc1cc2c(cc3c(SCc4ccc(Cl)cc4)nnc(C)n32)o1	?	-5%
Cc1cc(C(=O)CSc2nnnn2-c2ccc(O)cc2)c(C)n1Cc1ccc2c(c1)OCO2	16µM*	0%
Cc1ccc(CCNC(=O)c2cnc3c(-c4ccc(F)cc4)c(C)nn3c2C)cc1	-21%	-2%
Cc1cc(C(=O)N/N=C/c2ccc(Cl)c([N+](=O)[O-])c2)c(C)n1-c1ccc(F)cc1	7.9µM*	1%
CCOC(=O)c1c(S(=O)(=O)N2CCC(C(=O)NCc3cccc(C)c3)CC2)c(C)n(C)c1C	?	1%
O=C(CC(NC(=O)c1ccccc1)c1ccccc1)Nc1cccc2ccccc12 (configuration not stated)	25µM*	-3%
COc1ccc(OC)c(NC(=O)c2cc(-c3ccc(C)cc3O)n[nH]2)c1	-25%	-2%
Cc1cc(C)c(S(=O)(=O)Nc2ccc(-c3ccc(N4CCCCC4)nn3)cc2)cc1C	?	-5%
Cc1cc(=O)n(CC(=O)N2CCN(c3ccc(F)cc3)CC2)c2c1c(C)nn2C	?	-3%
O=C(CCN1CCCCC1)c1csc2ccccc12	2.5µM*	-23%
CC(C)c1ccc(C2C(C#N)=C(N)N3C(=C2C#N)Sc2ccccc23)cc1 (configuration not stated)	7.9µM*	-14%
O=C(N/N=C\c1cn(-c2ccccc2)nc1-c1ccccc1)c1ccc2c(c1)OCO2	20µM*	0%
N#Cc1c(N)nc(SCC(=O)C23CC4CC(CC(C4)C2)C3)c(C#N)c1-c1ccc(Cl)cc1	4µM*	3%
COc1cc(-c2cc3n(C)c(C)c(CCC(=O)NC4CCCCC4)c(=O)n3n2)cc(OC)c1OC	-10%	-1%
COc1cc(NC(=O)COC(=O)CNC(=O)c2cc(C)cc(C)c2)c(C)cc1[N+](=O)[O-]	-20%	?
C/C=C/C(=O)OCC(=O)Nc1nc2ccc(C)cc2s1	20µM*	0%
Cc1cc(NC(=O)CCSc2nc(-c3ccco3)cc(C(F)(F)F)n2)no1	8%	4%
Cc1ccc2nc(SCc3nc(-c4ccccc4C)no3)[nH]c2c1	-7%	-24%
CC(C)(C)c1cc(Br)c(O)c(CN(Cc2cc(C(C)(C)C)cc(Br)c2O)C2CCCCC2)c1	-2%	2%
CCCCn1c(=O)[nH]c(=O)c2c1nc(CN1C(=O)c3ccccc3S1(=O)=O)n2CCC	25µM*	2%
CCc1nn(CC(=O)NCC(C)c2ccccc2)c(=O)c2cc3c(OC)cccc3n12 (configuration not stated)	12%	0%
CN1CCN(c2ncc3nc(-c4ccccc4)c(=O)n(-c4ccccc4)c3n2)CC1	?	25µM*
O=C(Cn1nnc(-c2ccc(Cl)cc2)n1)NCCC1=CCCCC1	20µM*	10%
CC1Cc2ccccc2N1C(=O)CSc1nnc(-c2ccccc2)c(-c2ccccc2)n1 (configuration not stated)	16µM*	-1%
O=C(Oc1ccc2c(-c3ccccc3)cc(=O)oc2c1)c1cccs1	6.3µM*	-6%
SMILES	Cruzain noTriton	Cruzain Triton
CCOC(=O)c1cc(S(=O)(=O)N2CCN(c3ccccc3F)CC2)[nH]n1	-1%	-5%
CCCCN(CC)Cc1ccc(CNS(=O)(=O)c2cc3c(cc2Cl)NC(=O)CO3)o1	-2%	1%
CCOCCCNC(=O)c1cc2c(=O)n(C)c3ccccc3c2n1C	-11%	-2%
CC(=O)COC(=O)CNC(=O)c1ccc(Br)cc1	-24%	-24%
COc1ccccc1N1CCN(S(=O)(=O)c2c(C)nc3sccn3c2=O)CC1	11%	1%
Cc1ccc(NC(=O)COC(=O)c2ccc3c(c2)C(=O)N(CCc2ccccc2)C3=O)c(C)c1	25µM*	-2%
